Results on five compounds are retold here after PubChem BioAssay.

The nature of experiment [1]: liver-stage malaria parasite growth inhibition, primary screen, cell-based, HepG2, luciferase luminescence, HepG2 viability (AID 624349; in the data active = parasite load remaining mostly below about 12%, no sharp cut-off; inactive = mostly above about 10%;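 note: 100% = mean of DMSO negative control wells on the same plate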). To be noted: P. berghei liver stage in HepG2, luciferase luminescence, concentration not given here; parasite load remaining: stronger effect = lower value; viability: measured here: HepG2 viability without parasites.
The subject of experiment [2] is Hepatitis C virus NS3 helicase. As to the kind of experiment: HCV NS3 helicase inhibitors, primary screen, biochemical, fluorescence polarization, LOPAC1280 library (AID 687035; in the data active = inhibition above about 37%). Conditions: Purified HCV NS3 helicase, Cy5-dT15 ssDNA binding fluorescence polarization; stronger effect = higher value; concentration not given here. On the technique in general: In fluorescence polarisation assays a small probe gives low polarisation when free and higher when bound to something large.

Experiment [3] is described as follows: Cy5 fluorescence quenching or enhancement artefacts, artefact control for HCV NS3 helicase inhibitor project, biochemical, LOPAC1280 (AID 687037). Conditions: Cy5-DNA-NS3h complex fluorescence interference counterscreen.
The nature of experiment [4]: stimulators of nuclear beta-catenin in C2C12, primary screen, imaging, WNT3A-conditioned medium, mouse C2C12, NPC library (AID 1117326; in the data active = nuclear beta-catenin stimulation mostly above about 4.2%, no sharp cut-off; inactive = mostly below about 10%). To be noted: stronger effect = higher value.
The nature of experiment [5]: stimulators of insulin release from INS-1E, primary screen, cell-based, 5 mM glucose, NPC library (AID 1117329;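 active = compound raises insulin release from rat beta cells at 5 mM glucose, no numeric limit stated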). To be noted: rat INS-1E insulin secretion, at 10 µM, stronger effect = higher value.
A short description of experiment [6]: growth inhibition of GSK3B-pretreated HCT116 cells – cell-based, CellTiter-Glo, 0.2 to 20 µM (AID 1117336;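 active = compounds lowering colon cancer cell viability after pretreatment blocking the GSK3B kinase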). To be noted: HCT116 viability after GSK3B inhibitor, at 20 µM, stronger effect = higher value. A general note: In ATP-based viability assays light output follows the ATP content of the culture.
Experiment [7] in a line: inhibition of endothelial tube formation, primary screen, imaging, VEGF stimulated, CD31 staining, tube area, NPC library (AID 1117340;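 active = compound that reduces growth-factor-driven endothelial tube area in a mixed cell culture, no cutoff stated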). Conditions: VEGF-stimulated ADSC/ECFC co-culture, at 10 µM, stronger effect = higher value.
The nature of experiment [8]: glucagon-like peptide 1 release enhancers, primary assay, NCI-H716 cell line, NPC library (AID 1117341;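 active = compound raises GLP1 secretion from the human gut endocrine cells, with no numeric limit stated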). Conditions: NCI-H716 cells, at 10 µM, stronger effect = higher value.
Experiment [9] in a line: HCT116 colon cancer cell growth inhibition, primary screen, CellTiter-Glo luminescence, NPC library (AID 1117342;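 active = compounds that lower survival of HCT116 colon cancer cells in the luminescence readout, no numeric limit stated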). To be noted: at 20 µM (top of the series).
Experiment [10] can be described thus: CellTiter-Glo luminescent readout of SW480 viability loss, NPC library primary (AID 1117343;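 active = compounds that lower viability of the colon cancer cells in the luminescence readout, with no numeric limit stated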). To be noted: CellTiter-Glo luminescence; at 20 µM (top of the series) unless noted.
Experiment [11] in a line: decreased DLD-1 cellular survival, CellTiter-Glo luminescent readout, NPC compound collection, primary HTS (AID 1117346;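 active = compounds that lower survival of DLD-1 colon cancer cells in the luminescence readout, no cutoff given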). Conditions: DLD-1 viability, CellTiter-Glo luminescence; at 20 µM (top of the series).
Experiment [12] in a line: sensitizers of A549 cells to miR-34 induction, primary screen, imaging, A549 dox-inducible miR-34, nuclei and caspase counts (AID 1347080;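 active = compounds whose cell count with miR-34 switched on is under 0.7 times the count with it off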). Conditions: A549 miR-34 inducible, Hoechst nuclei count, 48 h.
Experiment [13] in a line: phospholipid biosynthesis inhibitors in animal cells, primary screen, cell-based, LOPAC library, screen 4 (AID 1347384). To be noted: phospholipid biosynthesis inhibition screen, at 10 µM.
Experiment [14] can be described thus: viability rescue of complex I mutant cybrids, primary screen, cell-based, galactose medium, ATP luminescence (AID 1645843;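 active = z-score of at least 1.8 in each of two replicates, scored against plate mean and spread of sample wells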;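 note: positive z means more ATP and so rescue of galactose-driven cybrid death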). To be noted: complex I mutant cybrid cells, 72 h, stronger effect = higher value.
Experiment [15] in a line: survival rescue of mitochondrial mutant cells in low glucose, primary screen, MELAS cybrids, Rieske KO mouse fibroblasts, CellTiter-Glo (AID 1508586;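 active = mean z-score across replicates of 1.96 or higher in either the MELAS or the Rieske mutant cell line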;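 note: z relative to plate mean and SD of compound and empty wells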).
Experiment [16] addresses NAD(+) hydrolase SARM1 (Homo sapiens) (UniProt Q6SZW1). As to the kind of experiment: SARM1 TIR NADase inhibitors, cell lysate, NAD-Glo luminescence (AID 1508614;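 active = compound whose remaining NAD level is above about 45 nM, limit read from the data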;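 note: higher remaining NAD means stronger inhibition of SARM1 NADase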). To be noted: SAM-TIR HEK293T lysate NADase, at 1 µM, stronger effect = higher value.
Setting [17] is: stronger effect = lower value, cell number ratio, induced over uninduced.
The mark [18] stands for this setting: measured here: relative caspase fold change +Dox/-Dox.
The mark [19] stands for this setting: measured here: total cells with miR-34 induction, stronger effect = lower value.
Where [20] appears, read: measured here: total cells without miR-34 induction.
[21] abbreviates: MELAS cybrid survival, CellTiter-Glo 48 h, stronger effect = higher value.
The mark [22] stands for this setting: Rieske KO mouse fibroblast survival, CellTiter-Glo 72 h.

The structures appear in SMILES notation. “And” between values parts separate entries of the source, which are not always exact repeats. Equal values may be shown once. The source made the active and inactive calls. Unless noted, the rule behind the calls is not given here.

Chain of NAD(+) hydrolase SARM1 (Homo sapiens) (Q6SZW1 whole entry, looked up): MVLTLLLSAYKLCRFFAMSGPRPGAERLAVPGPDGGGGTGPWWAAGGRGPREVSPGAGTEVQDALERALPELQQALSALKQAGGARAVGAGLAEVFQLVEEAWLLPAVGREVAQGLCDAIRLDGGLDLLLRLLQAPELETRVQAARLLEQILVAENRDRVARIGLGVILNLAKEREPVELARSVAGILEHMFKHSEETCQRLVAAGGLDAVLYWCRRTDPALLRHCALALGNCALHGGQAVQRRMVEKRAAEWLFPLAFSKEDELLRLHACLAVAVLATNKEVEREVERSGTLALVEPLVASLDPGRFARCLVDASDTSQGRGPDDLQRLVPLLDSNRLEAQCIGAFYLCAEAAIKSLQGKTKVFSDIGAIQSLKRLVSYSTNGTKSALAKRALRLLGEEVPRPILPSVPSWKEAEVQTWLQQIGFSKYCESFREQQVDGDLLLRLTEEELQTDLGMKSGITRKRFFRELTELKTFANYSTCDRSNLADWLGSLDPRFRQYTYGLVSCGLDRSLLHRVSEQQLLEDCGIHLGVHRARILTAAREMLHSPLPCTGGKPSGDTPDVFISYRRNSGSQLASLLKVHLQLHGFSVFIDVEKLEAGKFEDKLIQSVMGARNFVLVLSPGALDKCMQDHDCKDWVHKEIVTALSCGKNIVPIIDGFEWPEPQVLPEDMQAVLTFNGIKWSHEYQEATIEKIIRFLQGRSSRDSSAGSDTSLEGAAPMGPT

Usually viability stands for a read-out of living cells in per cent, often relative to untreated cells. A word on the inhibition: it is the change of the read-out against control, counted positive when it falls. As for `OCCN1CCN(CC/C=C2/c3ccccc3Sc3ccc(C(F)(F)F)cc32)CC1`, the parasite load remaining in experiment [1] was 69.9% (inactive). This compound returned a viability in experiment [1] of 81%. Also, the inhibition in [2] is -1% (inactive). Further, the fluorescence ratio (interference) in [3] is 1 (inactive). The nuclear beta-catenin stimulation was -1.3% (inactive) in [4] (at 10 µM) and 14.5% in experiment [4] (stimulation, at 2 µM). Also, the insulin secretion stimulation in experiment [5] was 10.7% (inactive). For the same compound, the viability decrease in experiment [6] is 120% (active). Besides, the tube area decrease in [7] is 88.3% (active). Besides, the GLP1 secretion stimulation in experiment [8] is 69.1% (active). Further, the inhibition of viability in [9] is 126% (active). Also, the viability decrease (inhibition) is 167% (active) in experiment [10] and 102% (active) in experiment [11]. Further, the fold change in experiment [12] (setting [17]) was 1.1 (inactive); in [12] (setting [18]), 1.38. Also, the cell count was 6940 in experiment [12] (setting [19]) and 6310 in [12] (setting [20]). Moreover, the call in experiment [13] was inactive. Moreover, the z-score in experiment [14] was -1.04 (inactive).

`CC1=C(CC(=O)O)c2cc(F)ccc2/C1=C\c1ccc(S(C)(=O)=O)cc1`: the inhibition in experiment [2] is -4% (inactive). In addition, the fluorescence ratio (interference) in experiment [3] was 1 (inactive). The nuclear beta-catenin stimulation in experiment [4] (at 10 µM) was 0.1% (inactive); in [4] (stimulation, at 2 µM), -0.8%. Moreover, the insulin secretion stimulation in experiment [5] was -1.1% (inactive). In [6], the viability decrease is 39.5% (inactive). Also, the tube area decrease in experiment [7] was 7.6% (inactive). Further, the GLP1 secretion stimulation in [8] was -0.4% (inactive). Also, the inhibition of viability in [9] was 66.3% (active). For the same compound, the figures for the viability decrease (inhibition) in [10] and in experiment [11] were 88.7% (active) and 90.1% (active), respectively. The fold change is 0.998 (inactive) in [12] (setting [17]) and 1.86 in experiment [12] (setting [18]). The cell count was found to be 9240 in [12] (setting [19]) and 9260 in [12] (setting [20]). For the same compound, in experiment [13], the compound was classed as inactive. In experiment [14], the z-score was 0.795 (inactive).

For `C(=C\c1ccccc1)/CN1CCN(C(c2ccccc2)c2ccccc2)CC1`, the parasite load remaining in experiment [1] is 32.6% (inactive) and 111% (inactive). In experiment [1], the viability was 52.6% and 87.5%. Further, in [2], the inhibition is 1% (inactive). Besides, the fluorescence ratio (interference) in [3] is 1 (inactive). For the same compound, the nuclear beta-catenin stimulation in experiment [4] (at 10 µM) was 1.7% (inactive); in [4] (stimulation, at 2 µM) it was 0.3%. Also, the insulin secretion stimulation in experiment [5] was -1.8% (inactive). Moreover, the viability decrease in experiment [6] was 88.8% (active). Besides, in experiment [7], the tube area decrease is 26.3% (inactive). The GLP1 secretion stimulation in experiment [8] is -2.7% (inactive). In addition, in experiment [9], the inhibition of viability was 84.4% (active). The viability decrease (inhibition) was 97.3% (active) in experiment [10] and 99.3% (active) in experiment [11]. Also, the fold change is 0.969 (inactive) and 0.928 (inactive) in experiment [12] (setting [17]); 1.77 and 1.18 in experiment [12] (setting [18]). Moreover, the cell count is 7700 and 8780 in experiment [12] (setting [19]); 7950 and 9460 in experiment [12] (setting [20]). Moreover, in experiment [13], the compound was called inactive. For the same compound, the z-score was 0.0624 (inactive) in [15] (setting [21]), -0.105 in experiment [15] (setting [22]) and -0.01 (inactive) in experiment [14]. In addition, the remaining NAD in experiment [16] is 10 nM (inactive).

Regarding `N[C@@H](COP(=O)(O)O)C(=O)O`, in [2], the inhibition was -1% (inactive). Moreover, the fluorescence ratio (interference) in experiment [3] was 1 (inactive). Further, the nuclear beta-catenin stimulation in experiment [4] (at 10 µM) is 0.6% (inactive); in [4] (stimulation, at 2 µM), 14.5%. Also, the insulin secretion stimulation in [5] was 2% (inactive). Further, in experiment [6], the viability decrease was -15.2% (inactive). In addition, the tube area decrease in experiment [7] was -20.7% (inactive). Besides, in experiment [8], the GLP1 secretion stimulation is -1% (inactive). Further, the inhibition of viability in experiment [9] was 0% (inactive). The values for the viability decrease (inhibition) in experiment [10] and in experiment [11] were -26.4% (inactive) and -5.8% (inactive), respectively. The fold change was 1.04 (inactive) and 0.898 (inactive) in experiment [12] (setting [17]); 1.02 and 0.718 in [12] (setting [18]). The cell count in experiment [12] (setting [19]) was 10100 and 7700; in experiment [12] (setting [20]), 9680 and 8570. The call in experiment [13] was inactive. Moreover, the remaining NAD in experiment [16] was 10 nM (inactive). The z-score in [14] was 0.485 (inactive).

Take `C[N+](C)(C)CCOC(=O)CCC(=O)OCC[N+](C)(C)C`: the parasite load remaining in experiment [1] is 28% (inactive). The compound further showed a viability in experiment [1] of 74.5%. For the same compound, in experiment [2], the inhibition was 2% (inactive). The fluorescence ratio (interference) in [3] is 1 (inactive). In addition, the nuclear beta-catenin stimulation in [4] (at 10 µM) was 0.2% (inactive); in experiment [4] (stimulation, at 2 µM), 1.4%. In addition, the insulin secretion stimulation in experiment [5] was 0.95% (inactive). For the same compound, in experiment [6], the viability decrease was 14% (inactive). Also, in experiment [7], the tube area decrease was -17.3% (inactive). The GLP1 secretion stimulation in experiment [8] was 3.2% (inactive). Besides, in experiment [9], the inhibition of viability is 3.4% (inactive). Also, the viability decrease (inhibition) in experiment [10] is -16.3% (inactive); in experiment [11] it was 3.4% (inactive). For the same compound, the fold change in [12] (setting [17]) is 0.999 (inactive) and 0.895 (inactive); in [12] (setting [18]) it was 1.13 and 1.62. For the same compound, the cell count was 9370 and 9270 in experiment [12] (setting [19]); 9380 and 10400 in [12] (setting [20]). The compound was classed as inactive in experiment [13]. Also, the z-score in experiment [15] (setting [21]) was -0.659 (inactive); in experiment [15] (setting [22]), -1.43; in experiment [14], 0.34 (inactive) and -0.11 (inactive).
